Results: PubChem BioAssay (NCI)
The panel holds about 83,000 compounds, 20% with a hit somewhere; the sample as a whole holds those more often.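 Treatment: one concentration, 48 hours, 96-well format. Scoring: percent growth, with anything below 10 considered active.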 Unmarked numbers belong to inactive results. Calls of active or inactive are those of the source.

What was measured:
Assay in all cases: NCI-60 one-dose screen, 48 h (100 = growth as untreated, 0 = no growth, -100 = all killed)
[1] = system: SK-MEL-2 melanoma; details: 10 µM unless noted
[2] = system: SN12C renal; details: 10 µM unless noted
[3] = system: UO-31 renal; details: 10 µM unless noted
[4] = system: ACHN renal; details: 10 µM unless noted
[5] = system: CAKI-1 renal; details: 10 µM unless noted
[6] = system: A498 renal; details: 10 µM unless noted
[7] = system: CCRF-CEM leukemia; details: 10 µM unless noted
[8] = system: MOLT-4 leukemia; details: 10 µM unless noted
[9] = system: SR leukemia; details: 10 µM unless noted
[10] = system: RPMI-8226 leukemia; details: 10 µM
[11] = system: OVCAR-8 ovarian; details: 10 µM unless noted
[12] = system: OVCAR-5 ovarian; details: 10 µM unless noted
[13] = system: SK-OV-3 ovarian; details: 10 µM
[14] = system: IGROV1 ovarian; details: 10 µM unless noted
[15] = system: OVCAR-3 ovarian; details: 10 µM unless noted
[16] = system: HS 578T breast; details: 10 µM unless noted
[17] = system: OVCAR-4 ovarian; details: 10 µM unless noted
[18] = system: NCI/ADR-RES ovarian; details: 10 µM unless noted
[19] = system: TK-10 renal; details: 10 µM unless noted

C=CC(=O)N1CC2(CCC(n3nc(-c4ccc(Oc5ccccc5)cc4)c4c(N)ncnc43)CC2)C1
growth [1]: -89.7% (active)
growth [2]: -10.7% (active)
growth [3]: -63.7% (active)
growth [4]: -83.6% (active)
growth [5]: -75.1% (active)
growth [6]: -93.2% (active)
growth [7]: -6.08% (active)
growth [8]: -28.2% (active)
growth [9]: -23.2% (active)
growth [10]: -56% (active)
growth [11]: -36.5% (active)
growth [12]: -0.902% (active)
growth [13]: -24.6% (active)
growth [14]: -51.2% (active)
growth [15]: -36.6% (active)
growth [16]: -35.5% (active)

CCCCNNC(=O)c1ccc(Br)cc1
growth [1]: 44.5%
growth [2]: 75.1%
growth [3]: 25.1%
growth [4]: 71.4%
growth [5]: 60.1%
growth [6]: 30.2%
growth [7]: 46.6%
growth [8]: 42.1%
growth [9]: 40.9%
growth [10]: 17.8%
growth [11]: 25.8%
growth [12]: 41.1%
growth [17]: 73.9%
growth [13]: 85%
growth [14]: 60.1%
growth [15]: 68.8%
growth [16]: 56.8%
growth [18]: 23.5%

O=C(Nc1ccccc1O)c1ccc(NS(=O)(=O)c2cccc3cccnc23)cc1
growth [1]: 23.6%
growth [2]: 61.2%
growth [3]: 20.8%
growth [4]: 52.1%
growth [5]: 44.7%
growth [6]: 45.5%
growth [7]: 33.1%
growth [9]: 32.8%
growth [10]: 15.3%
growth [11]: 23.9%
growth [12]: 16.5%
growth [17]: 74.5%
growth [13]: 64.5%
growth [14]: 58.6%
growth [15]: 62.5%
growth [16]: 37.3%
growth [18]: 29.2%

COc1cc(NC(=O)COc2ccccc2)c(C(N)=O)cc1OC
growth [1]: 9.86% (active)
growth [2]: 44.7%
growth [3]: 51.3%
growth [4]: 54.9%
growth [5]: 37.1%
growth [6]: 4.84% (active)
growth [7]: 6.33% (active)
growth [9]: 23.3%
growth [10]: 9.18% (active)
growth [11]: 34.2%
growth [12]: 48.8%
growth [13]: 30.4%
growth [14]: 43.9%
growth [15]: 6.16% (active)
growth [16]: 29.6%
growth [18]: 10.2%

CCCCCCCCCCCC(=O)[O][Sn]([CH2]CCC)([CH2]CCC)[CH2]CCC
growth [1]: -90.5% (active)
growth [2]: -93.5% (active)
growth [3]: -97.9% (active)
growth [4]: -95.2% (active)
growth [5]: -97.8% (active)
growth [6]: -86% (active)
growth [8]: -27% (active)
growth [9]: -42.7% (active)
growth [10]: -34% (active)
growth [11]: -81.4% (active)
growth [12]: -96.9% (active)
growth [13]: -100% (active)
growth [14]: -77.1% (active)
growth [15]: -97.5% (active)
growth [16]: -20.2% (active)

CN1CCc2c(Sc3ccc(C(=O)NO)cc3)c3ccccc3n2C1
growth [1]: 39.6%
growth [2]: 59.4%
growth [3]: 62.8%
growth [4]: 64.6%
growth [5]: 78.8%
growth [6]: 28.6%
growth [7]: 3.13% (active)
growth [8]: 6.7% (active)
growth [9]: 12.6%
growth [10]: 7.63% (active)
growth [11]: 7.62% (active)
growth [12]: 27.1%
growth [17]: 28.3%
growth [13]: 62.4%
growth [14]: 75.6%
growth [15]: 42.8%
growth [16]: 60.2%
growth [18]: 75.2%

CCSc1nnc2c3cc(Br)ccc3n(C)c2n1
growth [1]: 97.8%
growth [2]: 102%
growth [3]: 63.3%
growth [4]: 90.8%
growth [5]: 80.9%
growth [6]: 91.5%
growth [7]: 102%
growth [8]: 107%
growth [9]: 92.7%
growth [10]: 104%
growth [11]: 97.2%
growth [12]: 105%
growth [17]: 98%
growth [13]: 105%
growth [14]: 90.8%
growth [15]: 109%
growth [16]: 111%
growth [18]: 109%

Clc1ccc2c(N3CCN(c4ccnc(NC5CCCCC5)n4)CC3)ccnc2c1
growth [1]: 72.9%
growth [3]: 22.4%
growth [19]: 61.1%
growth [4]: 45.5%
growth [5]: 57.8%
growth [6]: -40.7% (active)
growth [7]: 8.39% (active)
growth [8]: -3.75% (active)
growth [9]: -36% (active)
growth [10]: 2.01% (active)
growth [11]: 56.6%
growth [12]: 80.8%
growth [17]: 42.3%
growth [13]: 62.7%
growth [15]: 53.4%
growth [16]: 67.7%

Cc1nn(-c2ccccc2)c2nc3nc4c(c(N)c3c(-c3ccc(Cl)cc3)c12)CCC4
growth [1]: 96.8%
growth [2]: 105%
growth [3]: 75.2%
growth [4]: 51.1%
growth [5]: 93.1%
growth [6]: 92.4%
growth [7]: 21.7%
growth [8]: 90.4%
growth [9]: -25.9% (active)
growth [10]: 82.3%
growth [11]: 83%
growth [12]: 93.2%
growth [17]: 101%
growth [13]: 98.6%
growth [14]: 84.5%
growth [15]: 111%
growth [16]: 99.5%
growth [18]: 95.2%
